Shown are actives, neighbours in structure and some others; about 4.1% of the full set was active somewhere.
A1 inh – inhibitors of the anti-apoptotic protein A1, read as caspase activation; MEF A1-2A-BIM cells, Caspase-Glo 3/7 luminescence, 3 h; percent of clofoctol response, vehicle zero; caspase activation, % (no concentration beside the values); 330,000 compounds, 0.066% hits; AID 2462;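 active means over half of replicate activation scores above 10%, or exactly half above 10 with the replicate mean above 10; inconclusive means replicate mean below 10 yet half the replicates above 10; inactive means over half of replicates below 10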
aSyn UTR inh – MLPCN primary screen, SNCA 5' untranslated region; alpha-synuclein 5'UTR reporter, inhibitor activity; inhibition, % (tested at 7.5 µM); AID 1813; 300,000 compounds, 0.82% hits; in the data active means inhibition above about 60%; inconclusive means no clear call, values can overlap the other calls;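 further: H4 neuroglioblastoma cells stably carrying SNCA 5'UTR luciferase fusion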
Beta cell apopt – beta cell apoptosis inhibition; 300,000 compounds, 0.8% hits; protection from apoptosis, % (concentration not given with the values); AID 435005; INS-1E cytokine-induced death, ATP luminescence, 48 h; percent of positive-control rescue, neutral wells zero;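 active means Every replicate reaches about 75%, or at least half do and their mean reaches it too, limit read from the data; inconclusive means At least half of replicates reach the limit but their mean does not; inactive means Under half of replicates reach the limit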;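 further: higher means more ATP so stronger rescue from cytokine killing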
CSC inhib – blocks cancer stem cells; AID 2717; inhibition, % at 7.5 µM; cancer stem cell-like cells viability, luminescence; 300,000 compounds, 1.1% hits; in the data active means inhibition above about 75%; inconclusive means no clear call, values can overlap the other calls; tested in HMLE shEcad cells
Mdm2-MdmX inh – inhibitors of human Mdm2/MdmX interaction; SaOS-2 split-luciferase Mdm2/MdmX complementation, luminescence; inhibition, % at 8 µM; 330,000 compounds, 3% hits; AID 485346;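 active means inhibition of at least 50% at 8 µM in the primary screen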
Target sequence (O15151 whole entry, looked up): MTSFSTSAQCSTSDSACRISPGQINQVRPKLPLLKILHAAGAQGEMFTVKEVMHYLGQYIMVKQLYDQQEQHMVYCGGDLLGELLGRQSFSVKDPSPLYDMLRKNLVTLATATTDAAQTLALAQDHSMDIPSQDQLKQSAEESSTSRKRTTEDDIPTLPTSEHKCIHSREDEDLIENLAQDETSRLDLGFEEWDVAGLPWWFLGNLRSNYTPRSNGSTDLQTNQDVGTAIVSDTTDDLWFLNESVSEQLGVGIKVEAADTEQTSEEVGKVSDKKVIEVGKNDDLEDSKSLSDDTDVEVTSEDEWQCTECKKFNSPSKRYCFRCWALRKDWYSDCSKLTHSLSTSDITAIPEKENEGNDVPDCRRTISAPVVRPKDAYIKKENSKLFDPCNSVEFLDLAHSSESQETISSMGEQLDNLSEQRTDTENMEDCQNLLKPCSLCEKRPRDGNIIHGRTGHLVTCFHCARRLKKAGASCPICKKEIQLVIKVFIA
Target sequence (Q00987 whole entry, looked up): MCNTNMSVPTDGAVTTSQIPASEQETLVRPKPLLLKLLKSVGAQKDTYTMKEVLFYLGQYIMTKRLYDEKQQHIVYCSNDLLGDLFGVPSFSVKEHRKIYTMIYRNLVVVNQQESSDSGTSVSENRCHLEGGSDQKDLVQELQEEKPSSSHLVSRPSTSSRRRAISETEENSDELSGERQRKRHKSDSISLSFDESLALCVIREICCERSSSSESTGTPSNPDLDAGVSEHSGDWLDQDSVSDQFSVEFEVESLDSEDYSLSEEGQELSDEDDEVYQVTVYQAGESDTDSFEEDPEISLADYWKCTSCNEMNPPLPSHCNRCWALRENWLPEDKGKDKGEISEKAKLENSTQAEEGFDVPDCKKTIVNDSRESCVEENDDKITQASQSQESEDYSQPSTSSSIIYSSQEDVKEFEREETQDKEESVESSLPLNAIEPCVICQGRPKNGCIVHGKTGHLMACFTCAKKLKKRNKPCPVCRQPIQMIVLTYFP
Mdm2 MdmX conf – human Mdm2/MdmX binding inhibition, confirmed; shares compounds with Mdm2-MdmX inh; luminescent assay; inhibition, % at 8 µM; 10,000 compounds, 55% hits; AID 489028; in the data active means inhibition above about 40%
FLuc counter – inhibits full-length luciferase, flagging false Mdm2/MdmX hits. AID 504607. shares compounds with Mdm2-MdmX inh. 6,200 compounds, 77% hits. inhibition, % at 8 µM. SaOS-2 full-length luciferase counterscreen, luminescence;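 active means mean inhibition at 8 µM reaching about 37%, which flags the compound as non-specific, limit read from the data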;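 further: p53-null SaOS-2 cells with luciferase driven by a doxycycline-inducible promoter; compound on cells about two nights before reading with doxycycline added after day one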
Of the large screens only hits and unclear results are named; the others gave an inactive call (follow-up assays come after a bar, where shown).

O=C(c1cnn2c1NC(c1ccco1)CC2C(F)(F)F)N1CCN(c2cccc(Cl)c2)CC1 (stereo not given)	Mdm2-MdmX inh 59 | Mdm2 MdmX conf 51 | FLuc counter 56
CC1CCN(C(=O)Cn2cnc3c2c(=O)n(C)c(=O)n3C)c2ccccc2S1 (stereo not given)	none
N#CC1=C(SCC(N)=O)NC2=C(C(=O)c3ccccc32)C1c1ccc(Cl)cc1 (stereo not given)	Mdm2-MdmX inh 50.0 | Mdm2 MdmX conf inactive
Cc1cc(-c2ccc(C(C)C)c(S(=O)(=O)N3CCC(C)CC3)c2)on1	none
O=C(/C=C/c1ccccc1[N+](=O)[O-])c1ccccc1Br	CSC inhib 84.3, Mdm2-MdmX inh 72.4 | Mdm2 MdmX conf inactive
CC(=O)c1c(C)[nH]c(C(=O)OCc2csc(CC(=O)Nc3ccccc3C)n2)c1C	Mdm2-MdmX inh 50.9 (no result: aSyn UTR inh) | Mdm2 MdmX conf inactive
O=C(C[n+]1ccc(/C=C/c2ccccc2)cc1)c1ccc2c(c1)OCCO2	Mdm2-MdmX inh 75 | Mdm2 MdmX conf inactive
O=C(COC(=O)c1c2c(nc3ccccc13)CCN(Cc1ccccc1)C2)Nc1c(F)cccc1F	Mdm2-MdmX inh 72.3 | Mdm2 MdmX conf 68.5 | FLuc counter 75.8
COc1ccc(CC2(CO)COc3ccccc3C2=O)cc1 (stereo not given)	Mdm2-MdmX inh 51 | Mdm2 MdmX conf inactive | FLuc counter 85
CC(=O)Nc1ccc(/C=C/c2ccc3c([N+](=O)[O-])cccc3n2)cc1	none
C[C@H](NC(=O)c1ccccc1)C(=O)Nc1nc(-c2ccccn2)cs1	none
CC(C)(C)OC(=O)C[C@@H]1C/C=C\C[C@@H](CC(=O)N(CCO)Cc2ccccc2)C(=O)N2CCC[C@@H]2COC1=O	none (no result: aSyn UTR inh, CSC inhib)
CCN(CC)CCNC(=O)c1cc(Nc2ccc(OC)c(OC)c2)nc2ccccc12	none
COc1cc2c(c(OC)c1OC)-c1ccc(OC)c(=O)cc1C(NC(C)=O)CC2 (stereo not given)	aSyn UTR inh 74.8, Mdm2-MdmX inh 59.9 (no result: Beta cell apopt) | Mdm2 MdmX conf 57.5 | FLuc counter 118.1
CN(C)C(CNc1ccc(C(F)(F)F)cc1[N+](=O)[O-])c1ccccc1 (stereo not given)	none (no result: CSC inhib)
Cc1ccc(C)c(N2CCN(CCCNC(=O)CCC(=O)N3CCOc4ccc(Cl)cc43)CC2)c1	Mdm2-MdmX inh 78 | Mdm2 MdmX conf 43 | FLuc counter 56
Cc1ccc(Cn2nnnc2CN2CCC(c3nc4ccc(Cl)cc4[nH]3)CC2)cc1	aSyn UTR inh 78.3, Mdm2-MdmX inh 58.1 | Mdm2 MdmX conf inactive | FLuc counter 46.4
Cn1nc(C(=O)NNC(=O)c2cccc(Cl)c2)ccc1=O	none (no result: aSyn UTR inh)
Cc1sc2ccccc2[n+]1CC(=O)c1ccccc1	none
Cc1ccc(CNCc2cc3c(C(C)(C)C)nn(-c4ccccc4)c3[nH]c2=O)cc1	Mdm2-MdmX inh 50 | Mdm2 MdmX conf inactive
Cc1ccc(S(=O)(=O)N(CC(=O)NCc2ccccc2Cl)C(=O)N2CCN(C)CC2)cc1	none (no result: Beta cell apopt)
CCOc1ccc(NC(=O)CN(C)C(=O)C2CC(=O)N(CCc3ccccc3)C2)cc1OCC (stereo not given)	none
Cc1ccc(/C=C2\SC(=S)N(CCCC(=O)NC3CCCC3)C2=O)cc1	aSyn UTR inh 98, Mdm2-MdmX inh 63 | Mdm2 MdmX conf inactive
C[C@@]12CCC=C[C@H]1[C@H](c1ccc3ccccc3c1Br)N(Cc1ccccc1)C2=O	Mdm2-MdmX inh 50 (no result: CSC inhib) | Mdm2 MdmX conf inactive
Cc1nc(Nc2cnc(/C=C/c3cc(C(=O)Nc4cccc(C(F)(F)F)c4)ccc3C)cn2)cc(N2CCNCC2)n1	aSyn UTR inh 81.2, Beta cell apopt 106.8, CSC inhib 136.2, Mdm2-MdmX inh 89.8 | Mdm2 MdmX conf 52.1 | FLuc counter 49.5
CCOC(=O)N1CCN(S(=O)(=O)c2cc(-c3nn4c(C)nnc4c4ccccc34)ccc2C)CC1	Mdm2-MdmX inh 58.5 | Mdm2 MdmX conf inactive
c1cc2c(cc1C1CCCCC1)c1c3n2CCN=C3CCC1	Mdm2-MdmX inh 53 | Mdm2 MdmX conf inactive
O=C(COC(=O)Cn1cc(C(F)(F)F)ccc1=O)NCc1ccccc1	none (no result: A1 inh, aSyn UTR inh, Beta cell apopt, CSC inhib)
Cc1cc(C)nc(NC(=NCCc2c[nH]c3ccccc23)NC(=O)Nc2ccccc2)n1	Mdm2-MdmX inh 63.9 | Mdm2 MdmX conf inactive | FLuc counter 63.3
CSCSC1=C(C#N)C(c2ccc(Cl)cc2)C(C(C)=O)=C(C)N1 (stereo not given)	none (no result: aSyn UTR inh)
CC(C)(C)NC(=O)[C@@H]1CN(Cc2cccnc2)CCN1C[C@@H](O)C[C@@H](Cc1ccccc1)C(=O)N[C@H]1c2ccccc2C[C@H]1O	none (no result: Beta cell apopt)
O=C(Nc1ccnn1C1CCN(Cc2c[nH]c3ccccc23)CC1)c1ccccc1	none
CN(CCO)c1ccc(C=NNc2ccc([N+](=O)[O-])cc2S(=O)(=O)Nc2ccccc2C(=O)O)cc1	none (no result: aSyn UTR inh)
COC(=O)[C@H](Cc1ccccc1)NC(=O)Cn1cnc2c(NCc3ccccc3)ncnc21	none (no result: A1 inh, aSyn UTR inh, Beta cell apopt, CSC inhib)
CC(=O)c1ccc(-c2ccc([C@H]3[C@H]4C=CC[C@@H](C)[C@@H]4C(=O)N3Cc3ccccc3)c(F)c2)cc1	CSC inhib 75, Mdm2-MdmX inh 56 | Mdm2 MdmX conf inactive
CC(Cc1c[nH]c2ccccc12)C(=O)NCc1ccco1 (stereo not given)	none (no result: Beta cell apopt, CSC inhib)
Cc1cc(C(=O)NNC(=O)/C=C/c2ccc(F)cc2)c(C)o1	none
Cc1ccc(NC(=O)CCCN2C(=O)/C(=C/C=C/c3ccccc3)SC2=S)cc1	Mdm2-MdmX inh 57 | Mdm2 MdmX conf 41 | FLuc counter 47
Cc1ccc(-n2nc3c([n+]2[O-])CCc2c-3no[n+]2[O-])cc1	Mdm2-MdmX inh 53 | Mdm2 MdmX conf inactive
CCOC(=O)C1=C(COC(=O)CCOc2ccc(C)cc2)NC(=O)NC1C (stereo not given)	none
COc1ccccc1C1=NOC(COc2ccc3c(C)cc(=O)oc3c2)C1 (stereo not given)	CSC inhib 79.1, Mdm2-MdmX inh 58.3 | Mdm2 MdmX conf 57.6 | FLuc counter 88.2
CCOC(=S)SCC(=O)Nc1nc(-c2ccc(Br)cc2)cs1	aSyn UTR inh 69.9, CSC inhib 85.2, Mdm2-MdmX inh 84.4 | Mdm2 MdmX conf 76.2 | FLuc counter 102.2
COc1ccc(C(=O)N2CCCC(C(=O)O)C2)c2ccccc12 (stereo not given)	none
COc1ccc(-c2ccc(C(C)=O)cc2)cc1[C@H]1[C@H]2C=CC[C@@H](C)[C@@H]2C(=O)N1Cc1ccccc1	Mdm2-MdmX inh 58 | Mdm2 MdmX conf inactive
CC(NC(=O)C1CCN(S(=O)(=O)c2cccs2)CC1)c1cccc(Cl)c1 (stereo not given)	none (no result: aSyn UTR inh)
O=C(NC1CCCCC1)N1CCNCC1	none
COc1ccccc1OCC(=O)/C=C1/N(C)c2ccccc2C1(C)C	none
CCCCN1CC(=O)N2[C@H](c3ccc(Cl)cc3)[C@@H]3C(=O)N(CC)C(=O)[C@@H]3[C@]2(Cc2ccccc2)C1=O	none

Source: PubChem
